For part of these data: Results with a measured potency or affinity are listed apart.
Assays:
Staphylococcus aureus = assay: Antibacterial activity against Staphylococcus aureus MRSA ATCC 43300 (CO-ADD:GP_020); MIC in CAMBH media using NBS plates, by Resazurin F(560/590); type: functional; settings: Concentration 20 uM, ASSAY_TEST Inhibition of Bacterial Growth, detection method Resazurin, Fluorescence (ex560/em590), MEDIA CAMHB, plate type 384well, CORNING #3640, time 18 hr
Acinetobacter baumannii = assay: Antibacterial activity against Acinetobacter baumannii ATCC 19606 (CO-ADD:GN_034); MIC in CAMBH media using NBS plates, by Resazurin F(560/590); type: functional; settings: Concentration 20 uM, ASSAY_TEST Inhibition of Bacterial Growth, detection method Resazurin, Fluorescence (ex560/em590), MEDIA CAMHB, plate type 384well, CORNING #3640, time 18 hr
Escherichia coli = assay: Antibacterial activity against Escherichia coli ATCC 25922 (CO-ADD:GN_001); MIC in CAMBH media using NBS plates, by Resazurin F(560/590); type: functional; settings: Concentration 20 uM, ASSAY_TEST Inhibition of Bacterial Growth, detection method Resazurin, Fluorescence (ex560/em590), MEDIA CAMHB, plate type 384well, CORNING #3640, time 18 hr
Klebsiella pneumoniae = settings: Concentration 20 uM; ASSAY_TEST Inhibition of Bacterial Growth; detection method Absorption (OD600); MEDIA CAMHB; plate type 384well; NBS; CORNING #3640; time 18 hr
Candida albicans = settings: 20 µM
Cryptococcus neoformans = settings: Concentration 20 uM; ASSAY_TEST Inhibition of Fungal Growth; detection method Resazurin; Absorption (OD600-OD570); plate type 384well; NBS; CORNING #3640

**Q.** `Brc1ccc(-c2csc(Nc3nc(-c4ccc(Br)cc4)cs3)n2)cc1` was tested. Which Inhibition (Staphylococcus aureus) did it give?
**A.** 27.27%

**Q.** And the Inhibition (Acinetobacter baumannii)?
**A.** -8.44%

**Q.** What about the Inhibition (Escherichia coli) of the same compound?
**A.** 9.62%

**Q.** What about the Inhibition (Klebsiella pneumoniae) of the same compound?
**A.** 1.43%

**Q.** What about the Inhibition (Candida albicans) of the same compound?
**A.** 3.84%

**Q.** And the Inhibition (Cryptococcus neoformans)?
**A.** 3.42%

**Q.** What does the source list for `Clc1ccc(-c2[nH]nc3c2Cc2ccccc2-3)cc1Cl`?
**A.** Inhibition (Staphylococcus aureus): -2.87%; Inhibition (Acinetobacter baumannii): 13.22%; Inhibition (Escherichia coli): -5.11%; Inhibition (Klebsiella pneumoniae): 8.31%; Inhibition (Candida albicans): 5.84%; Inhibition (Cryptococcus neoformans): 2.71%

**Q.** What does the source list for `Cc1cc(C)n2c(C)nnc2c1`?
**A.** Inhibition (Staphylococcus aureus): -1.68%; Inhibition (Acinetobacter baumannii): -10.08%; Inhibition (Escherichia coli): 5.69%; Inhibition (Klebsiella pneumoniae): 10.38%; Inhibition (Candida albicans): -0.15%; Inhibition (Cryptococcus neoformans): -3%

**Q.** How did the Inhibition (Staphylococcus aureus) turn out when `N#Cc1cc(-c2ccccc2)[nH]c1-c1nccc2ccccc12` was run?
**A.** -0.89%

**Q.** What about the Inhibition (Acinetobacter baumannii) of the same compound?
**A.** -11.99%

**Q.** What about the Inhibition (Escherichia coli) of the same compound?
**A.** 7.81%

**Q.** What about the Inhibition (Klebsiella pneumoniae) of the same compound?
**A.** 10.89%

**Q.** And the Inhibition (Candida albicans)?
**A.** 17.5%

**Q.** And the Inhibition (Cryptococcus neoformans)?
**A.** -6.55%

**Q.** With `CCC(C)NC(=O)CC(C)C` (centres undefined) as the compound, how does the Inhibition (Staphylococcus aureus) read?
**A.** 6.08%

**Q.** And the Inhibition (Acinetobacter baumannii)?
**A.** -12.68%

**Q.** What about the Inhibition (Escherichia coli) of the same compound?
**A.** 19.94%

**Q.** And the Inhibition (Klebsiella pneumoniae)?
**A.** 15.35%

**Q.** And the Inhibition (Candida albicans)?
**A.** -0.68%

**Q.** What about the Inhibition (Cryptococcus neoformans) of the same compound?
**A.** -12.52%

**Q.** For `CSc1ncc2ncn(C3OC(CO)C(O)C3O)c2n1` (centres undefined), which Inhibition (Staphylococcus aureus) is on record?
**A.** 5.7%

**Q.** And the Inhibition (Acinetobacter baumannii)?
**A.** 9.73%

**Q.** What about the Inhibition (Escherichia coli) of the same compound?
**A.** -9.56%

**Q.** What about the Inhibition (Klebsiella pneumoniae) of the same compound?
**A.** 13.33%

**Q.** What about the Inhibition (Candida albicans) of the same compound?
**A.** 3.06%

**Q.** And the Inhibition (Cryptococcus neoformans)?
**A.** -1.46%

**Q.** Which Inhibition (Staphylococcus aureus) does the source give for `N#Cc1cnn2ccn(C3OC(CO)C(O)C3O)c12` (centres undefined) here?
**A.** 2.98%

**Q.** What about the Inhibition (Acinetobacter baumannii) of the same compound?
**A.** -3.63%

**Q.** And the Inhibition (Escherichia coli)?
**A.** 8.76%

**Q.** What about the Inhibition (Klebsiella pneumoniae) of the same compound?
**A.** 13.94%

**Q.** What about the Inhibition (Candida albicans) of the same compound?
**A.** 4.75%

**Q.** What about the Inhibition (Cryptococcus neoformans) of the same compound?
**A.** -11.71%

**Q.** `COc1ccc(/C=C2/CCOC2=O)cc1` was tested. Which Inhibition (Staphylococcus aureus) did it give?
**A.** -2.28%

**Q.** And the Inhibition (Acinetobacter baumannii)?
**A.** -9.37%

**Q.** What about the Inhibition (Escherichia coli) of the same compound?
**A.** 12.04%

**Q.** What about the Inhibition (Klebsiella pneumoniae) of the same compound?
**A.** 6.07%

**Q.** And the Inhibition (Candida albicans)?
**A.** 3.59%

**Q.** And the Inhibition (Cryptococcus neoformans)?
**A.** -15.8%

**Q.** Which Inhibition (Staphylococcus aureus) does the source give for `Cc1c(Cl)cccc1NC(=O)CC1Sc2ccccc2NC1=O` (centres undefined) here?
**A.** 7.76%

**Q.** And the Inhibition (Acinetobacter baumannii)?
**A.** 13.12%

**Q.** What about the Inhibition (Escherichia coli) of the same compound?
**A.** -17.77%

**Q.** What about the Inhibition (Klebsiella pneumoniae) of the same compound?
**A.** 3.05%

**Q.** What about the Inhibition (Candida albicans) of the same compound?
**A.** 8.03%

**Q.** What about the Inhibition (Cryptococcus neoformans) of the same compound?
**A.** 45.43%

**Q.** `Cc1ccc(S(=O)(=O)NNC(=O)C23CCC(CC2)C3)cc1` was tested. Which Inhibition (Staphylococcus aureus) did it give?
**A.** -6.52%

**Q.** What about the Inhibition (Acinetobacter baumannii) of the same compound?
**A.** 6.35%

**Q.** What about the Inhibition (Escherichia coli) of the same compound?
**A.** 7.26%

**Q.** And the Inhibition (Klebsiella pneumoniae)?
**A.** 14.92%

**Q.** And the Inhibition (Candida albicans)?
**A.** 4.46%

**Q.** And the Inhibition (Cryptococcus neoformans)?
**A.** -6.05%

**Q.** Which results are given for `N#CNC(=N)c1ccccc1`?
**A.** Inhibition (Staphylococcus aureus): 0.25%; Inhibition (Acinetobacter baumannii): 1.21%; Inhibition (Escherichia coli): -14.26%; Inhibition (Klebsiella pneumoniae): 9.63%; Inhibition (Candida albicans): 1.62%; Inhibition (Cryptococcus neoformans): 22.72%

**Q.** `COc1cc(Cl)c(CC(=O)c2c[nH]c3ccccc23)cc1OC` was tested. Which Inhibition (Staphylococcus aureus) did it give?
**A.** -6.42%

**Q.** And the Inhibition (Acinetobacter baumannii)?
**A.** 2.77%

**Q.** And the Inhibition (Escherichia coli)?
**A.** -1.53%

**Q.** What about the Inhibition (Klebsiella pneumoniae) of the same compound?
**A.** 5.86%

**Q.** What about the Inhibition (Candida albicans) of the same compound?
**A.** 3.17%

**Q.** What about the Inhibition (Cryptococcus neoformans) of the same compound?
**A.** -1.97%

**Q.** `c1ccc(Sc2ncnc3ccccc23)cc1` was tested. Which Inhibition (Staphylococcus aureus) did it give?
**A.** 3.09%

**Q.** What about the Inhibition (Acinetobacter baumannii) of the same compound?
**A.** -14.3%

**Q.** And the Inhibition (Escherichia coli)?
**A.** 12.91%

**Q.** And the Inhibition (Klebsiella pneumoniae)?
**A.** 8.16%

**Q.** And the Inhibition (Candida albicans)?
**A.** 2.99%

**Q.** And the Inhibition (Cryptococcus neoformans)?
**A.** -14.16%

**Q.** With `COc1ccc([N+](=O)[O-])cc1NS(=O)(=O)c1ccc(C)cc1` as the compound, how does the Inhibition (Staphylococcus aureus) read?
**A.** 7.11%

**Q.** What about the Inhibition (Acinetobacter baumannii) of the same compound?
**A.** 4.99%

**Q.** What about the Inhibition (Escherichia coli) of the same compound?
**A.** 7.35%

**Q.** And the Inhibition (Klebsiella pneumoniae)?
**A.** 9.82%

**Q.** And the Inhibition (Candida albicans)?
**A.** 5.66%

**Q.** What about the Inhibition (Cryptococcus neoformans) of the same compound?
**A.** -6.48%

**Q.** Which results are given for `COc1cc(C(=O)OC(C)CN2CCOCC2)cc(OC)c1OC` (centres undefined)?
**A.** Inhibition (Staphylococcus aureus): 13.82%; Inhibition (Acinetobacter baumannii): 10.27%; Inhibition (Escherichia coli): 6.24%; Inhibition (Klebsiella pneumoniae): 16.73%; Inhibition (Candida albicans): -2.91%; Inhibition (Cryptococcus neoformans): -0.56%

**Q.** For `Cc1nc2ccc(N)nc2nc1C`, which Inhibition (Staphylococcus aureus) is on record?
**A.** 15.94%

**Q.** What about the Inhibition (Acinetobacter baumannii) of the same compound?
**A.** -14.31%

**Q.** What about the Inhibition (Escherichia coli) of the same compound?
**A.** 16.52%

**Q.** What about the Inhibition (Klebsiella pneumoniae) of the same compound?
**A.** 12.13%

**Q.** And the Inhibition (Candida albicans)?
**A.** -1.28%

**Q.** And the Inhibition (Cryptococcus neoformans)?
**A.** -2.36%

**Q.** For `CCCOc1nc2c(c(=O)n(C)c(=O)n2C)n1C`, which Inhibition (Staphylococcus aureus) is on record?
**A.** 17.4%

**Q.** And the Inhibition (Acinetobacter baumannii)?
**A.** 10%

**Q.** What about the Inhibition (Escherichia coli) of the same compound?
**A.** 3.82%

**Q.** And the Inhibition (Klebsiella pneumoniae)?
**A.** -6.25%

**Q.** What about the Inhibition (Candida albicans) of the same compound?
**A.** 1.36%

**Q.** What about the Inhibition (Cryptococcus neoformans) of the same compound?
**A.** -4.51%

**Q.** Which Inhibition (Staphylococcus aureus) does the source give for `Fc1ccc(-c2cc(-c3cccs3)cc(-c3ccccc3)n2)cc1` here?
**A.** 2.48%

**Q.** What about the Inhibition (Acinetobacter baumannii) of the same compound?
**A.** 12.33%

**Q.** What about the Inhibition (Escherichia coli) of the same compound?
**A.** -3.88%

**Q.** And the Inhibition (Klebsiella pneumoniae)?
**A.** 7.87%

**Q.** And the Inhibition (Candida albicans)?
**A.** 6.36%

**Q.** And the Inhibition (Cryptococcus neoformans)?
**A.** -7.45%

**Q.** `CCn1c2ccccc2nc2cc3c(cc21)c(Cl)c(=O)c1ccccc13` was tested. Which Inhibition (Staphylococcus aureus) did it give?
**A.** 25.73%

**Q.** And the Inhibition (Acinetobacter baumannii)?
**A.** 12.51%

**Q.** And the Inhibition (Escherichia coli)?
**A.** 3.84%

**Q.** And the Inhibition (Klebsiella pneumoniae)?
**A.** 12.19%

**Q.** And the Inhibition (Candida albicans)?
**A.** -1.37%

**Q.** What about the Inhibition (Cryptococcus neoformans) of the same compound?
**A.** -5.64%

— ChEMBL document CHEMBL4296182, “CO-ADD screening of NIH NCI Diversity Set V”
